Data on 67 molecules can be found in PubChem BioAssay AID2550 (Johns Hopkins Ion Channel Center, 2010).

The campaign covered roughly 310,000 compounds. About 380 (0.12%) were called active.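 How the source made its calls: active means B-score of the integrated fluorescence ratio above library mean plus 3 SD, and starting fluorescence ratio within library mean plus 5 SD; inactive means the rest.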 Shown is part of a subset that was picked to be rich in actives.

The target in this experiment is Short transient receptor potential channel 6 (Mus musculus) (UniProt Q61143). Kind of experiment: small molecules opening TRPC6 cation channel – cell-based, HEK293, membrane potential dye, primary screen (AID 2550).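 Further: higher score means more depolarization so channel activation.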 The settings on record: HEK293-TRPC6 membrane potential dye fluorescence, at 10 µM; stronger effect = higher value.
Chain of Short transient receptor potential channel 6 (Mus musculus) (Q61143 whole entry, looked up): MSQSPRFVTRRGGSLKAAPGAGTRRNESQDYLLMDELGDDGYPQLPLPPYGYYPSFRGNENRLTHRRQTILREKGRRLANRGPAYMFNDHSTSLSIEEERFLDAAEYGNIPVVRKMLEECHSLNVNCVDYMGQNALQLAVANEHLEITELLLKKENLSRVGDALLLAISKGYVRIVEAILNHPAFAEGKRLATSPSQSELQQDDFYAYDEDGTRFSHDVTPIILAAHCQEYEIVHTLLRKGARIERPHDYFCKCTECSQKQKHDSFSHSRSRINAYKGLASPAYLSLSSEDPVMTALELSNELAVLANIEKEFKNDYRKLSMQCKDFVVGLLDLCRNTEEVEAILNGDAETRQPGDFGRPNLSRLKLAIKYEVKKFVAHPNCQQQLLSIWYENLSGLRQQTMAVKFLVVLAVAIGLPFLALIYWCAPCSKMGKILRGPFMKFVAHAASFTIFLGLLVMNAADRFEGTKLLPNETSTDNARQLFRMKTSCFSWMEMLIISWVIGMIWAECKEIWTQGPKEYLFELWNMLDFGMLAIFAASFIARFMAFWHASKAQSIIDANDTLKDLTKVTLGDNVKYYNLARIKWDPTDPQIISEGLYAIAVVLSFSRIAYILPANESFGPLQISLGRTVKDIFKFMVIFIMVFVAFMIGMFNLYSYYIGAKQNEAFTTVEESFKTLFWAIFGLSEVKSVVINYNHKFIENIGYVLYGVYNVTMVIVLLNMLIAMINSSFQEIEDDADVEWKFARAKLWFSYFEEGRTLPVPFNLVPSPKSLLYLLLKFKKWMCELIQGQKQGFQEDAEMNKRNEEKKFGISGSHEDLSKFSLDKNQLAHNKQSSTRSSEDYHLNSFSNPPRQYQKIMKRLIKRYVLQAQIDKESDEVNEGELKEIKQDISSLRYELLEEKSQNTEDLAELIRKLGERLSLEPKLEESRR
Regarding `O=[N+]([O-])c1cccc(/C=N/Nc2ncc(Br)cn2)c1`, the B-score entry is “inactive”.
Regarding `Cc1cc(Cl)ccc1C(=O)C1CCCN(C(=O)CCN2CCCO2)C1` (configuration not stated), the B-score entry is “inactive”.
As for `Nc1ccc(Cl)c(S(=O)(=O)Nc2ccccc2Cl)c1`, the entry is “inactive”; as for `CC(C)(C)n1nnnc1C(c1ccc2ncccc2c1)N1CCSCC1` (configuration not stated), 12.7 (active).
With `Cc1ccc(-c2csc(NCCc3nc4cc(Cl)c(Cl)cc4n3CCOCCO)n2)cc1` the entry was “inactive”; with `COc1cc(/C=C2/SC(=S)N(Cc3ccccc3)C2=O)cc(OC)c1O`, “inactive”; with `O=C1CC2(CC(c3ccc(Cl)cc3)=NO2)C(=O)N1c1ccccc1` (configuration not stated), “inactive”.
With `COc1ccc(S(=O)(=O)n2nc(C)c(S(=O)(=O)N3CCOCC3)c2C)cc1` the entry was “inactive”.
As for `CCOC(=O)N1CCC(O)(c2cc(C)c(C)cc2C)CC1`, the B-score result was “inactive”.
With `CC(NC(=O)CNC(=O)Cc1cccc2ccccc12)c1ccc(S(N)(=O)=O)cc1` (configuration not stated) the entry was “inactive”; with `Cc1nc2c(-c3ccc(F)cc3)c(C)nn2c(C)c1CCC(=O)NCc1ccco1`, “inactive”.
With `CCC(=O)c1ccc(OCC(=O)OCC(=O)NC2CCCCCC2)cc1` the entry was “inactive”.
As for `Cc1cc(N2CCN(c3ccc(F)cc3)CC2)n2ncnc2n1`, the entry is “inactive”; as for `CCOCCCN1C(=O)C2C(C(=O)Nc3ccc(OCC)cc3)C3C=CC2(O3)C1C(=O)NC1CCCCC1` (configuration not stated), “inactive”; as for `CC(=O)c1c(N2CCN(c3ccc(F)cc3)CC2)nc(=S)n(-c2ccccc2)c1C`, “inactive”.
For the molecule `O=C(COc1ccc2ccc(=O)oc2c1)NCC(O)c1ccccc1` (configuration not stated), the B-score entry is “inactive”.
As for `COc1cc2c(cc1OC)C(C(=O)NCc1ccco1)C1c3ccccc3CCN1C2=O` (configuration not stated), the entry is “inactive”; as for `Cc1ccc(S(=O)(=O)c2nnn3c2nc(N2CCN(c4ccccn4)CC2)c2ccccc23)cc1`, “inactive”; as for `CNc1nc(Nc2ccc(C)c(Cl)c2)nc(N)c1[N+](=O)[O-]`, “inactive”.
As for `Cc1ccc(N(CCC(=O)O)S(=O)(=O)c2cccc(C(F)(F)F)c2)cc1`, the entry is “inactive”; as for `COc1ccc(-n2ncc3c2CC(C)(C)CC3NC(=O)CCc2c(C)noc2C)cc1` (configuration not stated), “inactive”; as for `O=C(CN1C2=NCCN2c2ccccc21)c1cccs1`, “inactive”.
As for `[O-][n+]1onc2c1CCc1[nH]c(-c3ccccc3)nc1-2`, the entry is “inactive”; as for `O=C1/C(=C\c2ccsc2)NC(=S)N1c1ccccc1`, “inactive”.
Take `O=C(COc1ccc(S(=O)(=O)N2CCOCC2)cc1Cl)N1CCOCC1`: the B-score result is “inactive”.
With `CCOc1ccc(-c2c(C)n([O-])c3c([n+]2=O)CCCC3)cc1` the entry was “inactive”; with `CC(=O)N/C(=C/c1ccc(Cl)cc1)C(=O)NCCc1c[nH]c2ccccc12`, “inactive”; with `CCC1OC(c2ccc([N+](=O)[O-])cc2)=Nc2ccccc21` (configuration not stated), “inactive”.
As for `Cc1cccc(C)c1NC(=O)CSc1nc2c([nH]1)c(=O)n(C)c(=O)n2C`, the entry is “inactive”.
As for `CN(c1ccccc1)c1ccc(/C=c2\s/c(=C(/C#N)C(=O)C(C)(C)C)n(Cc3ccco3)c2=O)cc1`, the figure is 33.3 (active); as for `O=C(Nc1cc(-c2nn(CC(=O)N3CCCCC3)c(=O)c3ccccc23)ccc1N1CCOCC1)c1ccc(Cl)cc1`, “inactive”.
On to `CCCCN=C(N)/C(C(=O)OCC)=C(\O)c1ccc(OC)cc1`, for which the B-score result is “inactive”.
For the molecule `COc1cccc(OC)c1C(=O)Nc1c(C(=O)N2CCN(c3ccccn3)CC2)oc2ccccc12`, the B-score entry is “inactive”.
With `Cc1cccc(CCNS(=O)(=O)c2ccc3c(c2)NC(=O)CO3)c1` the entry was “inactive”; with `CC(C)NC(=O)c1ccc(Sc2ccccc2)c([N+](=O)[O-])c1`, “inactive”.
With `COc1ccc(NC(=S)N2CCC(NC(=O)c3cccc(F)c3)CC2)cc1` the entry was “inactive”.
As for `O=C(COc1cc2oc(=O)c3c(c2cc1Cl)CCC3)NCCCN1CCOCC1`, the entry is “inactive”; as for `O=C(CC1C(=O)NCCN1C(=O)c1ccc([N+](=O)[O-])cc1)Nc1cccc(Cl)c1` (configuration not stated), “inactive”; as for `CCOc1ccc(CN(C)C(=O)c2ccc(=O)[nH]c2)cc1`, “inactive”.
In the case of `C=CCc1cc(S(=O)(=O)c2ccc(O)c(CC=C)c2)ccc1O`, the B-score result was “inactive”.
As for `Cc1nn(C)c(C)c1S(=O)(=O)N1CCC(CO)(Cc2ccc(Cl)cc2)CC1`, the entry is “inactive”; as for `CC(C)(C)NC(=O)C(=O)NCc1ccncc1`, “inactive”.
In the case of `CCc1ccc(C(=O)NNC(=O)C2CCN(c3ncnc4sc(C)c(C)c34)CC2)cc1`, the B-score entry is “inactive”.
As for `Cc1ccc(NC(=O)C2CCN(S(=O)(=O)c3ccc4c(c3)NC(=O)CO4)CC2)cc1C`, the entry is “inactive”.
As for `CCOC(=O)CC1C(=O)NCCN1c1nc2c(C)cccn2c(=O)c1/C=C1\SC(=S)N(C(C)CC)C1=O` (configuration not stated), the figure is 26.7 (active).
With `COC(=O)CNc1nc(Cl)nc(N2CCC(C)CC2)n1` the entry was “inactive”; with `COc1ccc(CNC(=O)COC(=O)/C=C/c2ccc(S(=O)(=O)N3CCOCC3)cc2)cc1`, “inactive”.
With `COc1nc(N(C)C)nc(N2CC(=O)N(CCNS(=O)(=O)c3ccc(C)cc3)C2=N)n1`, the B-score entry is “inactive”.
`CC(C)C(c1nnnn1C(C)(C)C)N1CCN(Cc2cccnc2)CC1` (configuration not stated): the B-score entry was “inactive”.
With `CC(=O)Nc1ccc(NC(=O)COc2ccc(S(=O)(=O)NC(C)c3ccccc3)cc2)cc1` (configuration not stated) the entry was “inactive”.
With `COC(=O)[C@@H]1CC(O)CN1C(=O)C12CC3CC(CC(C3)C1)C2` (some centres not stated) the entry was “inactive”; with `Cc1ccc(-c2ccc(/C=N/NC(=O)CN3CCOCC3)o2)cc1[N+](=O)[O-]`, “inactive”; with `C=CCc1ccc(OCCOc2cccc(/C=N/n3cnnc3)c2)c(OC)c1`, “inactive”.
As for `O=S(=O)(c1cccc(Cn2nnc(-c3ccc(F)cc3)n2)c1)N1CCOCC1`, the B-score entry is “inactive”.
As to `CN1CCN(/N=C/c2ccc(-c3ccc([N+](=O)[O-])cc3)o2)CC1`, the B-score is 16.2 (active).
As for `Cc1cc(C)cc(C(=O)N(CCc2ccccc2)C2=CC3CCC(C2)N3C)c1` (configuration not stated), the entry is “inactive”.
As for `O=C(CCN1C(=O)C2CCCCC2C1=O)Nc1ccc(OC(F)F)cc1` (configuration not stated), the entry is “inactive”; as for `CCn1cc(/C=C(\NC(=O)c2cc(OC)c(OC)c(OC)c2)C(=O)N2CCN(C)CC2)c2ccccc21`, “inactive”.
As for `Cc1cccc2[nH]c(CN(C)C(=O)C3CCC(=O)N(CCc4ccccc4)C3)nc12` (configuration not stated), the entry is “inactive”.
Regarding `CCOC(=O)c1sc2nc(CSCC(=O)OCc3ccc(C(=O)OC)o3)[nH]c(=O)c2c1C`, the B-score was 18.9 (active).
As for `Cc1nnc(NC(=O)Cn2c(=O)sc3ccccc32)s1`, the B-score entry was “inactive”.
With `O=C(NNc1ccccc1Cl)C(O)(c1cccc(C(F)(F)F)c1)c1cccc(C(F)(F)F)c1` the entry was “inactive”; with `COc1ccc(C(C)C)cc1S(=O)(=O)Nc1ncn[nH]1`, “inactive”.
As for `CCOCCCN(C)C1CCN(C(=O)c2oc3ccccc3c2NC(=O)Cc2cccc([N+](=O)[O-])c2)CC1`, the entry is “inactive”.
Take `CCOC(=O)c1nc(-c2ccc3c(c2)OCO3)[nH]c1C`: the B-score entry is “inactive”.
As for `CC(C)(C)n1nnnc1C(c1ccccc1F)N1CCN(C(=O)c2ccco2)CC1` (configuration not stated), the entry is “inactive”.
As for `COc1c(O)ccc2c1CN1CCc3cc4c(cc3C1C2)OCO4` (configuration not stated), the entry is “inactive”.
